Our source for the outcome and AC50 values is PubChem BioAssay (EPA / NIEHS).

Records with an inconclusive call do not appear. The source made the active and inactive calls. How the source made its calls, unless noted: active means hit-call score of the fitted dose curve at least 0.9, where 1 is the maximum; inconclusive means response in the unintended direction; inactive means score below 0.9.

By AC50 is commonly meant the concentration at which the activity in the assay is half-maximal.

Experiment [1] is described as follows: Tanguay_ZF_120hpf_JAW_legacy: (Legacy) Oregon State University Tanguay Lab 120 Hour Post-fertilization zebrafish Assay for Jaw Malformation (AID 2283638).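 On AC50: active means more embryos with jaw malformation than DMSO controls.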 The method in brief:
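Static waterborne exposure of dechorionated wild-type (Tropical 5D) zebrafish from 6 to 120 hpf at 28C, 0.64% DMSO vehicle; 5uM trimethyltin chloride served as positive control. Jaw morphology recorded as binary at 120 hpf.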

The nature of experiment [2]: Tanguay_ZF_120hpf_OTIC_legacy: (Legacy) Oregon State University Tanguay Lab 120 Hour Post-fertilization zebrafish Assay for Otic Vesicle Malformation (AID 2283639). The method in brief: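 Otic vesicle malformation is read as a yes/no morphology call at 120 hpf. Exposure is static at 28C with 0.64% (vol/vol) DMSO; embryos that die are excluded from non-mortality endpoints.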

Experiment [3] is described as follows: Tanguay_ZF_120hpf_PE_legacy: (Legacy) Oregon State University Tanguay Lab 120 Hour Post-fertilization zebrafish Assay for Pericardial Edema (AID 2283640).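 On AC50: potency for increased incidence of pericardial edema versus DMSO baseline.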 In a few lines:
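Read-out is the presence or absence of pericardial edema at 120 hpf under brightfield, with gain of signal fitted against DMSO controls. Larvae (5D wild-type) were statically exposed at 28C with 0.64% final DMSO.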

Experiment [4] in a line: Tanguay_ZF_120hpf_BRAI_legacy: (Legacy) Oregon State University Tanguay Lab 120 Hour Post-fertilization zebrafish Assay for Brain Malformation (AID 2283641). The method in brief:
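Brain malformation in Tropical 5D zebrafish was recorded as a binary endpoint after static compound exposure from early development to 120 hpf at 28C. Activity was analysed against DMSO as negative control.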

The nature of experiment [5]: Tanguay_ZF_120hpf_SOMI_legacy: (Legacy) Oregon State University Tanguay Lab 120 Hour Post-fertilization zebrafish Assay for Somite Malformation (AID 2283647). In a few lines: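 5D WT zebrafish; chorion removed 4 hpf; 1 embryo/well from 6 hpf; static exposure to 120 hpf, 28C, 0.64% DMSO final. Endpoint: somite malformation, binary, brightfield. Mortality excluded.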
A short description of experiment [6]: Tanguay_ZF_120hpf_PFIN_legacy: (Legacy) Oregon State University Tanguay Lab 120 Hour Post-fertilization zebrafish Assay for Pectoral Fin Malformation (AID 2283648).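 Further: each larva judged yes or no for fin defect by brightfield with dead larvae skipped.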 The method in brief: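 5D WT zebrafish; pronase dechorionation 4 hpf; 1 embryo/well at 6 hpf; static exposure to 120 hpf, 28C, sealed, foil-covered; final DMSO 0.64% v/v; 5 uM trimethyltin chloride positive control; fin defect scored yes/no.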

Experiment [7] is described as follows: Tanguay_ZF_120hpf_CFIN_legacy: (Legacy) Oregon State University Tanguay Lab 120 Hour Post-fertilization zebrafish Assay for Caudal Fin Malformation (AID 2283649). The method in brief: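 Embryos were collected from Tropical 5D wild-type adults and dechorionated at 4 hpf. At 6 hpf each was exposed, one per well, at 0.64% DMSO and 28C. At 120 hpf fin morphology was scored; dead embryos were excluded.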

Experiment [8] in a line: Tanguay_ZF_120hpf_SWIM_legacy: (Legacy) Oregon State University Tanguay Lab 120 Hour Post-fertilization zebrafish Assay for Swim Bladder Malformation (AID 2283654).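 Further: swim bladder malformation in each larva scored yes or no under brightfield.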 The method in brief:
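Embryos lacking chorions were exposed individually and statically to test chemical from 6 to 120 hpf at 28C, with 0.64% DMSO as vehicle. At 120 hpf, swim bladder malformation was recorded as present or absent by brightfield microscopy.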

Experiment [9] in a line: Tanguay_ZF_120hpf_TRUN_legacy: (Legacy) Oregon State University Tanguay Lab 120 Hour Post-fertilization zebrafish Assay for Truncated Body (AID 2283655). The method in brief: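 5D wild-type larvae; pronase dechorionation; static exposure 6→120 hpf, 28C; DMSO 0.64% final; 5uM trimethyltin chloride positive control. Readout: presence/absence of truncated body, analyzed relative to DMSO.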

A short description of experiment [10]: Tanguay_ZF_120hpf_NC_legacy: (Legacy) Oregon State University Tanguay Lab 120 Hour Post-fertilization zebrafish Assay for Notochord and Tail Malformation (AID 2283656). The method in brief:
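Dechorionated 5D zebrafish, 1/well from 6 hpf; static exposure to 120 hpf, 28C, sealed, dark; final DMSO 0.64% v/v. NC scored binary (present/absent); dead embryos not scored. Fit vs DMSO baseline, gain direction.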

Experiment [11] can be described thus: Tanguay_ZF_120hpf_TR_legacy: (Legacy) Oregon State University Tanguay Lab 120 Hour Post-fertilization zebrafish Assay for Touch Response (AID 2283667). In a few lines: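 5D WT embryos; static exposure to 120 hpf, 28C, sealed/dark; DMSO 0.64% v/v final. TR scored present/absent; dead embryos excluded. Pos ctrl 5uM trimethyltin chloride.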
The subject of experiment [12] is Thyroperoxidase (TPO), gene 54314. The experiment in a line: CCTE_Simmons_AUR_rTPO: CCTE's Amplex UltraRed Assay for Thyroperoxidase (TPO) Inhibition, Simmons Lab (AID 2283662).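 On AC50: potency for loss of signal meaning inhibition of peroxidase activity.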 In a few lines: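 Endpoint is decreased Amplex UltraRed fluorescence after a 30-min, 37C reaction of rat thyroid microsomes with 300 uM H2O2. Eight test concentrations (5 nM–87.5 uM final) in 0.5% DMSO, three biological replicates each.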

The nature of experiment [13]: CCTE_Simmons_CellTiterGLO_HEK293T: Viability Assessment in CCTE's Assays for Thyroperoxidase (TPO) Inhibition, Simmons Lab (AID 2283665).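 Further: cells exposed to compound for 24 h before readout; actives reduce ATP signal below DMSO vehicle meaning cytotoxicity.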 In a few lines:
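Cytotoxicity counter-screen: human HEK293T cells in low-serum (1% FBS) medium receive test chemical, 5 nM to 87.5 uM final, for 24 h; ATP is quantified by luciferase luminescence.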
Background: ATP-based viability assays read luminescence as a measure of living cells.

Experiment [14] in a line: Tanguay_ZF_120hpf_CIRC_legacy: (Legacy) Oregon State University Tanguay Lab 120 Hour Post-fertilization zebrafish Assay for Circulatory Malformation (AID 2283651). The method in brief:
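Using wild-type Tropical 5D zebrafish, we exposed dechorionated embryos from 6 to 120 hpf in embryo medium with 0.64% DMSO. Circulatory defects were scored as present or absent; 5uM trimethyltin chloride served as positive control.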

Read-out in experiment [15]: kallikrein-3 (KLK3), KLK3 (gene 354)
The experiment in a line: LTEA_HepaRG_KLK3: Life Technologies and Expression Analysis (LTEA) Assay for kallikrein-3 (KLK3) using HepaRG (AID 2283652; active means hit-call score of the fitted dose curve at least 0.9, where 1 is the maximum; inactive means score below 0.9). The note with it: mRNA level, 48 h; actives raise or lower the signal. The method in brief: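 Differentiated human HepaRG cells in serum-free induction medium exposed 48 h in duplicate, eight-point half-log series from 100 uM in 0.5% DMSO. KLK3 mRNA by qRT-PCR, normalised to ACTB, GAPDH, POLR2A; bidirectional fit versus DMSO.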

Read-out in experiment [16]: solute carrier (SLC22A6), SLC22A6 (gene 9356)
Put plainly: LTEA_HepaRG_SLC22A6: Life Technologies and Expression Analysis (LTEA) Assay for solute carrier (SLC22A6) using HepaRG (AID 2283653; active means hit-call score of the fitted dose curve at least 0.9, where 1 is the maximum; inactive means score below 0.9). As to conditions: mRNA level, 48 h; actives raise or lower the signal. In a few lines: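 This endpoint tracks SLC22A6 mRNA induction or suppression in human HepaRG cultures after 48 h dosing, concentrations reaching 100 uM. Values derive from bidirectional fitting against DMSO controls.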

Read-out in experiment [17]: solute carrier (SLC10A1), SLC10A1 (gene 6554)
The experiment in a line: LTEA_HepaRG_SLC10A1: Life Technologies and Expression Analysis (LTEA) Assay for solute carrier (SLC10A1) using HepaRG (AID 2283657; active means hit-call score of the fitted dose curve at least 0.9, where 1 is the maximum; inactive means score below 0.9). The note with it: mRNA level, 48 h; actives raise or lower the signal. The method in brief:
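Transcript levels were measured by qRT-PCR after human HepaRG cells received test chemical for 48 hours, up to 100 uM in half-log dilutions. Values come from bidirectional concentration-response fitting relative to 0.5% DMSO vehicle.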

Read-out in experiment [18]: matrix metalloproteinase-1 (MMP1), MMP1 (gene 4312)
The experiment in a line: LTEA_HepaRG_MMP1: Life Technologies and Expression Analysis (LTEA) Assay for matrix metalloproteinase-1 (MMP1) using HepaRG (AID 2283658; active means hit-call score of the fitted dose curve at least 0.9, where 1 is the maximum; inactive means score below 0.9). As to conditions: mRNA level, 48 h; actives raise or lower the signal. In a few lines:
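Bidirectional concentration-response fitting relative to 0.5% DMSO gives the endpoint, derived from MMP1 mRNA levels (qRT-PCR) in human HepaRG cells treated 48 h with chemicals up to 100 uM.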

Read-out in experiment [19]: Cytochrome P450 (CYP24A1_1), CYP24A1 (gene 1591)
Put plainly: LTEA_HepaRG_CYP24A1_1: Life Technologies and Expression Analysis (LTEA) Assay for Cytochrome P450 (CYP24A1_1) using HepaRG (AID 2283671; active means hit-call score of the fitted dose curve at least 0.9, where 1 is the maximum; inactive means score below 0.9). The note with it: mRNA level, 48 h; actives raise or lower the signal. In a few lines: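 In this test, gene induction or suppression of CYP24A1 in human HepaRG liver cells is measured by qRT-PCR after 48 h chemical treatment (eight concentrations, maximum 100 uM). Values are fitted bidirectionally relative to DMSO.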

Experiment [20] can be described thus: Tanguay_ZF_120hpf_PIG_legacy: (Legacy) Oregon State University Tanguay Lab 120 Hour Post-fertilization zebrafish Assay for Pigmentation Malformation (AID 2283650). The method in brief:
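Pronase dechorionation at 4 hpf; embryos plated at 6 hpf, one per well; static exposure, sealed and foil-covered, 28C, to 120 hpf; pigmentation read by brightfield, binary; DMSO 0.64% baseline, 5uM trimethyltin chloride positive control.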

Turning to `O=CCCCC=O`, the compound was classed as inactive in [1], in experiment [2], in experiment [3], in [4], in [5] and in experiment [6]. Further, the outcome in experiment [7], in [8], in experiment [9], in [10] and in experiment [11] was inactive.

As for `OC12N=C(c3ccccc3)SC1Cc1cc(Cl)ccc12` (configuration not stated), the AC50 is 45.3 µM (active) in experiment [1]; 45.8 µM (active) in experiment [3]; 117 µM (active) in experiment [5]; 48.1 µM (active) in experiment [7]; 13 µM (active) in [12]; 29.7 µM (active) in experiment [13]. Further, the AC50 in [11] is 14.9 µM (active). Besides, the compound was called inactive in experiment [2], in experiment [4], in [6] and in experiment [8].

Turning to `c1ccc2n[nH]nc2c1`, the call in experiment [1], in [2], in [3], in experiment [4], in experiment [5] and in experiment [6] was inactive. In addition, the outcome in experiment [7], in [14], in experiment [8], in experiment [9], in experiment [10] and in experiment [11] was inactive.

Take `Cc1cccc2ccccc12`: the result in [1], in experiment [2], in experiment [3], in experiment [4], in [5] and in [6] was inactive. Further, the call in experiment [7], in experiment [8], in [10] and in [11] was inactive.

Regarding `O=C1c2ccccc2C(=O)N1CCc1noc(-c2ccc(CN3CCCCCC3)s2)n1`, the call in experiment [1], in experiment [2], in experiment [3], in experiment [4], in [5] and in [6] was inactive. In addition, the compound was called inactive in experiment [7], in [15], in experiment [16], in [8], in experiment [10] and in experiment [18]. For the same compound, the result in [11] and in experiment [19] was inactive. For the same compound, in experiment [17], the AC50 is 11.1 µM (active).

Regarding `CN(C)C(=O)C1(N2CCCCC2)CCN(CC[C@@]2(c3ccc(Cl)c(Cl)c3)CN(C(=O)c3ccccc3)CCO2)CC1`, the compound was classed as inactive in [1], in [2], in [3], in [4], in experiment [5] and in [6]. Also, the call in experiment [7], in experiment [20], in experiment [8], in experiment [9] and in experiment [10] was inactive.

For `Cc1c2ccccc2c(C)c2c1ccc1ccccc12`, the call in [1], in experiment [2], in experiment [4], in [5], in experiment [6] and in [14] was inactive. Besides, the compound was classed as inactive in experiment [10], in [12] and in experiment [11]. Moreover, the AC50 in experiment [3] was 4.18 µM (active); in experiment [7] it was 25.8 µM (active); in experiment [13] it was 17.2 µM (active).

Take `CCCCOC(=O)c1ccc(O)cc1`: the AC50 in experiment [1] was 29.5 µM (active); in experiment [2] it was 46.5 µM (active); in experiment [3], 35.5 µM (active); in [4], 11.1 µM (active); in [5] it was 63.7 µM (active); in experiment [6] it was 46.5 µM (active). Besides, the AC50 in experiment [7] was 50.2 µM (active); in experiment [20], 36.9 µM (active); in [14], 40.3 µM (active); in [8], 46 µM (active); in [9] it was 21 µM (active); in experiment [11], 49.3 µM (active). In experiment [10], the compound was classed as inactive.

Take `O=c1[nH]sc2ccccc12`: the result in [1], in [2], in experiment [3], in experiment [4], in experiment [5] and in [6] was inactive. The outcome in experiment [7], in [20], in [8], in [9], in experiment [10] and in experiment [11] was inactive.
